This is a sample that favours compounds with a hit; in the whole collection about 8.3% have one here.
BCR signal inh – blocks chronic active B-cell receptor signaling; ABC-DLBCL IkBa-CBG/CBR reporter, luminescence ratio, 4 h; 0.05% of 340,000 active; Potency, µM (top dose mostly 46.1 µM), without a hit: at the highest dose activity change, negative = inhibition, most hits filed as inhibitors; AID 493014; active = well fitted inhibition curve with a large enough effect in the signal ratio, with a control signal flat, not every such curve was filed as active; inconclusive = small, poorly fitted or top-dose-only effect, or effect the other way, or a change in a side signal; the % refers to the signal ratio;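 also: potency is read from the fitted curve at half-maximal effect; plate controls were basal doxycycline-induced cells for no effect and cells given 10 µM MG132 for full effect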
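TMD8 human ABC-DLBCL cells with doxycycline-inducible IκBα–green luciferase fusion and unfused red luciferase, in 0.5% FBS medium; compounds up to 46 uM, 4 h at 37C. Green/red luminescence ratio, filter-overlap corrected, fitted to concentration-response curves.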
Giardia kill – kills Giardia lamblia; activity change, % at 7.66 µM, hits read low; 0.15% of 340,000 active; Giardia lamblia trophozoite viability; in the data active = activity change below about -80%; inconclusive = between about -30% and that limit;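 also: parasites exposed to compound for two days anaerobically before the ATP read; % is scaled to controls: 0 for no effect and ±100 for the full control effect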
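Giardia trophozoites, 100 cells per well, were exposed to compounds for 48 hrs at 37 deg C under anaerobic conditions; viability was then read as ATP content by bioluminescence after 15-30 min at room temperature.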
MCF10A rereplic – induces DNA re-replication in MCF 10a normal breast cells; MCF 10A DNA re-replication, Hoechst nuclear intensity, 48 h; Potency, µM (highest dose often 46.1 µM), for the others: at the top dose activity, positive = re-replication, hits mostly activators; 2.9% of 350,000 active; AID 624296; also: potency is read from the fitted curve at half-maximal effect; % of control where 0% means no effect; nearly all actives have a fitted effect of over 50% in size
SW480 rerep – induces DNA re-replication in SW480 colon adenocarcinoma cells; SW480 DNA re-replication, Hoechst DNA content imaging, 48 h; Potency, µM (titrated, usually from 46.1 µM), for the others: at the highest dose re-replication activation, actives largely listed as activators; 1.8% of 340,000 active; AID 624297; also: potency is read from the fitted curve at half-maximal effect; % of control where 0% means no effect; nearly all actives have a fitted effect of over 55% in size
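First, 250 cells per well were seeded. Next, compound or vehicle (23 nL) was pinned in, plates sat 48 hr at 37 C. Finally Hoechst was added for 40 min before fluorescence scanning.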
RORg inh – ROR gamma (mouse) transcription inhibition. Drosophila S2 Gal4-RORgamma UAS-luciferase reporter, 20 h. 5.4% of 310,000 active. Potency, µM (doses to about 53.6 µM), inactives show at the highest dose activity change, negative = inhibition, hits mostly inhibitors; also: potency is read from the fitted curve at half-maximal effect; % is scaled to controls: 0 for no effect and ±100 for the full control effect; nearly all actives have a fitted effect of over 60% in size
Target sequence (P51450 whole entry, looked up, the tested form may be a part): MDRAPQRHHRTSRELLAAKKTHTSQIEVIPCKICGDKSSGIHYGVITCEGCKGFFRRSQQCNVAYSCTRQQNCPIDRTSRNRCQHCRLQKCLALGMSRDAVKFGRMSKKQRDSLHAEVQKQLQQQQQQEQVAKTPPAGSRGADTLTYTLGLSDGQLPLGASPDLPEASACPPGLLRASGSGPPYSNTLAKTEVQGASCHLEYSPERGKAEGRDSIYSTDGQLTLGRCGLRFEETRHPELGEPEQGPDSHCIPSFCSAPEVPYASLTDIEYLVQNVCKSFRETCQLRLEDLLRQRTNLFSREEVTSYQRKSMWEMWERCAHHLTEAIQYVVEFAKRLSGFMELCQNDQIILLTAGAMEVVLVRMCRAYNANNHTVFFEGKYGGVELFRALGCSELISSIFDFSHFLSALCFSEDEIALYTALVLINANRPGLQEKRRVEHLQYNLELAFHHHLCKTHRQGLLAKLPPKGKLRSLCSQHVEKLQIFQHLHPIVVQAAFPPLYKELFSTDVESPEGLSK
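Luminescence from a UAS-regulated Photinus luciferase reporter in stably transfected Drosophila Schneider cells is measured; decreased signal marks ROR gamma inhibition. Fusion expression is induced by 700 uM copper sulfate for 20 hr.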
VP16 counter – Gal4-VP16 reporter inhibition counter-screen; Drosophila S2 Gal4-VP16 UAS-luciferase, luminescence, 20 h; Potency, µM (titrated, usually from 53.6 µM), inactives show at the top dose activity, negative = inhibition, usual class: inhibitors; 3.5% of 310,000 active;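 also: Gal4-VP16 expression switched on by copper sulfate through the metallothionein promoter; potency is read from the fitted curve at half-maximal effect; % is scaled to controls: 0 for no effect and ±100 for the full control effect; nearly all actives have a fitted effect of over 50% in size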
Starred values were filed as active, the others as inactive; [ ] = dose if it differs, or a comment. Unless noted, calls follow the shape of the dose curve; as a rule, active = well fitted curve in the direction sought with a large enough effect; inconclusive = small, poorly fitted or top-dose-only effect, or another doubt; inactive = no such curve, though single readings can be large; an effect the other way counts as inactive or inconclusive.

For CS(=O)(=O)Nc1ccc(C(=O)Nc2ccc3ccccc3c2)cc1 the results were BCR signal inh inconclusive, Giardia kill -10, MCF10A rereplic 14%, SW480 rerep -41%, RORg inh 36%[1.91 µM] and VP16 counter 8%.
For N#Cc1sc2nc(-c3ccccc3)cc(C(F)(F)F)c2c1N the results were BCR signal inh 11%, Giardia kill -12, MCF10A rereplic 4%, SW480 rerep 2.9µM*, RORg inh 6% and VP16 counter 2%.
`CCOc1ccc(-n2c(-c3ccc(Br)cc3)c[n+]3c2CCCCC3)cc1` gave BCR signal inh inconclusive, Giardia kill 20, MCF10A rereplic inconclusive, SW480 rerep 0%, RORg inh inconclusive and VP16 counter 22µM*.
`CC1(c2ccc(Cl)cc2)NC(=S)N2C1NC(=S)N2c1ccccc1` (stereo not drawn) gave BCR signal inh inconclusive, Giardia kill -13, MCF10A rereplic -5%, SW480 rerep -3%, RORg inh -19% and VP16 counter -1%.
`O=C(N[C@@H](Cc1c[nH]c2ccccc12)C(=O)O)C1CCN(S(=O)(=O)c2cccs2)CC1` gave BCR signal inh 2%, Giardia kill 35, MCF10A rereplic 20%, SW480 rerep -14%, RORg inh 11% and VP16 counter 2%.
COc1cc2c(-c3ccc(O)cc3)nc3c(c(C)nn3-c3ccccc3)c2cc1OC was read as BCR signal inh 15%, Giardia kill 6, MCF10A rereplic 15µM*, SW480 rerep inconclusive, RORg inh 8%[10 µM] and VP16 counter inconclusive.
For Cc1ccc(CN=Cc2[nH]c3ccc(Br)c(Cl)c3c2O)cc1 the results were BCR signal inh 0%, Giardia kill 8, MCF10A rereplic 4%, SW480 rerep -9%, RORg inh 13µM* and VP16 counter inconclusive.
COc1ccc([C@H]2CC(=O)C=C(c3ccnc4ccc(Cl)cc34)C2)cc1 was read as BCR signal inh -2%, Giardia kill 3, MCF10A rereplic inconclusive and SW480 rerep inconclusive.
Screening O=C(Oc1ccc(/C=N/Nc2ccccc2)cc1)c1ccccc1 returned BCR signal inh 1%, Giardia kill 2, MCF10A rereplic 1%, SW480 rerep 6%, RORg inh 2% and VP16 counter 2%.
For COc1ccccc1NC(=O)CSC1=Nc2ccccc2C2=NC(CCC(=O)NCc3cccs3)C(=O)N12 (stereo not drawn) the results were BCR signal inh -5%.
CCC1CCCCN1C(=O)c1ccc2c(c1)N(Cc1cccc(Cl)c1)C(=O)c1ccccc1S2(=O)=O (stereo not drawn) was read as BCR signal inh 5%.
`Cc1nn(-c2ccccc2)c(C)c1/C=N/NC(=O)c1cc(C2CC2)[nH]n1` gave BCR signal inh 1%, Giardia kill -27, MCF10A rereplic -4%, SW480 rerep 0%, RORg inh 35% and VP16 counter 19%.
For Cc1ccc(CNC(=O)C2CC(c3cccc(F)c3)=NO2)cc1 (stereo not drawn) the results were BCR signal inh 1%, Giardia kill 0, MCF10A rereplic 5.8µM*, SW480 rerep -4%, RORg inh 19% and VP16 counter -12%.
Screening COC(=O)c1c(NC(=O)CN2CCCc3ccccc32)sc(C)c1C returned BCR signal inh 9%, Giardia kill 13, MCF10A rereplic 15µM*, SW480 rerep inconclusive, RORg inh inconclusive and VP16 counter inconclusive.
Screening COC(=O)Nc1ccc(S(=O)(=O)N2CCCc3cccc(O)c32)cc1 returned BCR signal inh -2%, Giardia kill -2, MCF10A rereplic 13µM*, SW480 rerep 26µM*, RORg inh -3% and VP16 counter 6%.
